# Results: the supplement of paper PMC7411054
# Test system: WPMY1-TUBA1B-RELA
# Test: lowest phenotypically active concentration; higher = less potent
# Conditions: treatment time: 24 h
# Procedure, shortened: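 Phenotypic activity depended on meeting both a deviation and a reproducibility criterion. The fifteen gene-edited A549, HepG2 and WPMY1 reporter lines were treated at 0.3, 1, 3 or 9 µM for 24 h, four wells each, then imaged live with features normalised to solvent control wells. Deviation required ≥3 of 4 wells past the 95th percentile of control Euclidean distances, and reproducibility a median replicate Pearson correlation above the 95th percentile of non-replicates.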
row,Structure (SMILES),lowest phenotypically active concentration
1,CC[C@H](C)[C@H](NC(=O)OCc1ccccc1)C(=O)N[C@@H](CCC(=O)OC(C)(C)C)C(=O)N[C@@H](C)C(=O)N[C@H](C=O)CC(C)C,≤ 0.3 µM
2,CCOc1cc(N2CCC(O)CC2)ccc1Nc1ncc2c(n1)N(C)c1ccccc1C(=O)N2C,9 µM
3,Cc1c2oc3c(C)ccc(C(=O)NC4C(=O)NC(C(C)C)C(=O)N5CCCC5C(=O)N(C)CC(=O)N(C)C(C(C)C)C(=O)OC4C)c3nc-2c(C(=O)NC2C(=O)NC(C(C)C)C(=O)N3CCCC3C(=O)N(C)CC(=O)N(C)C(C(C)C)C(=O)OC2C)c(N)c1=O (configuration not stated) [Actinomycin D],≤ 0.3 µM
4,N#Cc1c(NC(=O)c2cccc3ccccc23)sc2c1CCCC2,≤ 0.3 µM
5,CN1C/C(=C/c2ccc(B(O)O)cc2)C(=O)/C(=C/c2ccc(B(O)O)cc2)C1,3 µM
6,Nc1ccn([C@@H]2O[C@H](CO)[C@@H](O)C2(F)F)c(=O)n1 [gemcitabine],≤ 0.3 µM
7,Oc1ccc(Nc2nc(-c3ccc(Cl)cc3)cs2)cc1,9 µM
8,Cc1nc(NC(=O)N2CCC[C@H]2C(N)=O)sc1-c1ccnc(C(C)(C)C(F)(F)F)c1 [alpelisib],9 µM
9,CCN(CC)CCCC(C)Nc1ccnc2cc(Cl)ccc12 (configuration not stated) [chloroquine],9 µM
10,CC(C)CCN1c2nc(Nc3cc(F)c(O)c(F)c3)ncc2N(C)C(=O)C1C (configuration not stated),3 µM
11,Nc1cc(C(F)(F)F)c(-c2cc(N3CCOCC3)nc(N3CCOCC3)n2)cn1 [buparlisib],3 µM
12,COc1cc([C@@H]2c3cc4c(cc3[C@@H](O[C@@H]3O[C@@H]5CO[C@@H](C)O[C@H]5[C@H](O)[C@H]3O)[C@H]3COC(=O)[C@H]23)OCO4)cc(OC)c1O [etoposide],≤ 0.3 µM
